Results filed as inconclusive are left out. Entries that show only a call come without a potency. Calls of active or inactive are those of the source. The call rests on the fitted dose curve.
molecular target: Thyrotropin receptor (Homo sapiens) (UniProt P16473); test: qHTS assay to identify small molecule agonists of the thyroid stimulating hormone receptor (TSHR) signaling pathway (AID 1224843); details: TSHR-HEK293 cells, cAMP HTRF, agonist mode, 30 min; series mostly up to 92.4 µM; further: nearly all actives have a fitted effect of over 45% in size
Description: National Center for Advancing Translational Sciences [NCATS]
NIH Chemical Genomics Center [NCGC]
U.S. Environmental Protection Agency [EPA]
National Institutes of Environmental Health Sciences [NIEHS]
National Toxicology Program [NTP]
U.S. Food and Drug Administration [FDA]
TSHR is the receptor for thyrotropin (thyroid stimulating hormone or TSH), a member of the glycoprotein hormone family. TSH is released by the anterior pituitary gland and is the main regulator of thyroid gland growth and development. Upon binding circulating thyrotropin, a G-protein signal cascade activates adenylyl cyclase and […] cAMP concentration is increased. cAMP is a key second messenger involved extensively in cellular signal transduction pathways associated with the majority of G-protein coupled receptors (GPCRs). The activation of these GPCRs by neurotransmitters, lipids, nucleotides, peptides and hormones results in the activation or the inhibition of plasma membrane-bound adenylate cyclase through heterotrimeric G-proteins. A cell-based TSHR assay was used to screen the Tox21 10K library for compounds that can modulate TSHR in agonist mode.
Tox21 Assay Protocol Summary:
TSHR-Hek293 cells were dispensed at 800 cells/4uL/well in 1536-well white plates using a Multidrop dispenser. […] The plates were incubated at room temperature for 30 min. 2.5 ul/well of cAMP-d2 and 2.5ul/well of anti-cAMP-cryptate was added respectively into the assay plates using a Flying Reagent Dispenser. After 1 hr incubation at room temperature, the fluorescence intensity in the plates was measured using an Envision plate reader. Each test compound was measured at 15 concentrations and in triplicates.

Chain of Thyrotropin receptor (Homo sapiens) (P16473 whole entry, looked up): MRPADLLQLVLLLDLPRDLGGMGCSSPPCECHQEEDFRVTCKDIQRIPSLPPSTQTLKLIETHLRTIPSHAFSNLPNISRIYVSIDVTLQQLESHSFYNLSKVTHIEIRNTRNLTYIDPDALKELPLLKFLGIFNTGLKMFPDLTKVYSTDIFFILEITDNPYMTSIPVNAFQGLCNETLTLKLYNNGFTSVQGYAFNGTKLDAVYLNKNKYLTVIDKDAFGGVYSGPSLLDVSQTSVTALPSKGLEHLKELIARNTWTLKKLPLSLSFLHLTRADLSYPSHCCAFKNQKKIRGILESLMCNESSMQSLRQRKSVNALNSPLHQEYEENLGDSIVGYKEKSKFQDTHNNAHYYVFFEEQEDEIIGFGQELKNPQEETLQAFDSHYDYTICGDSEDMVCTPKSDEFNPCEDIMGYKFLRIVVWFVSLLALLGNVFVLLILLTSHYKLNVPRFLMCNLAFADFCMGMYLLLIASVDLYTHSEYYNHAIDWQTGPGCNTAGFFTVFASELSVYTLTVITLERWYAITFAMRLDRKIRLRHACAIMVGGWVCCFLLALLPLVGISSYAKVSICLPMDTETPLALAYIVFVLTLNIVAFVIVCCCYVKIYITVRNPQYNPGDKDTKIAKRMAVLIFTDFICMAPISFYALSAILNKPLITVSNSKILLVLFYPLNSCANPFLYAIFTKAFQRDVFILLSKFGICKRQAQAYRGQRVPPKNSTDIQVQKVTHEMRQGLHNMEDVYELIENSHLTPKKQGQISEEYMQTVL

**Q.** `CC(C#N)CCC#N` (stereo not given) was tested. Which Potency did it give?
**A.** inactive

**Q.** For `CCCC1COC(Cn2cncn2)(c2ccc(Cl)cc2Cl)O1` (stereo not given), which Potency is on record?
**A.** inactive

**Q.** `COc1ccc2c3c1O[C@H]1[C@@H](O)C=C[C@H]4[C@@H](C2)N(C)CC[C@@]341` was tested. Which Potency did it give?
**A.** inactive

**Q.** For `Cc1ccccc1O`, which Potency is on record?
**A.** inactive

**Q.** With `CON(C)C(=O)Nc1ccc(Cl)c(Cl)c1` as the compound, how does the Potency read?
**A.** inactive

**Q.** With `COC(=O)NS(=O)(=O)c1ccc(N)cc1` as the compound, how does the Potency read?
**A.** inactive

**Q.** `CCC[CH2][Sn]([Cl])([Cl])[Cl]` was tested. Which Potency did it give?
**A.** inactive

**Q.** `O=c1ccc(=O)[nH][nH]1` was tested. Which Potency did it give?
**A.** inactive

**Q.** How did the Potency turn out when `C=CC(N)=O` was run?
**A.** inactive

**Q.** With `COC(=O)c1ccccc1C(=O)OC` as the compound, how does the Potency read?
**A.** inactive

**Q.** How did the Potency turn out when `Nc1ccccc1C(=O)O` was run?
**A.** inactive

**Q.** With `O=C(NC(=O)c1c(F)cccc1F)Nc1cc(Cl)c(OC(F)(F)C(F)C(F)(F)F)cc1Cl` (stereo not given) as the compound, how does the Potency read?
**A.** inactive

**Q.** Which Potency does the source give for `CC(=O)C=C(C)C` here?
**A.** inactive

**Q.** `CC(Br)C(=O)O` (stereo not given) was tested. Which Potency did it give?
**A.** inactive

**Q.** Which Potency does the source give for `CCc1cccc(C)c1N(C(=O)CCl)C(C)COC` (stereo not given) here?
**A.** inactive

**Q.** With `Cc1[nH]c(=O)n(C(C)(C)C)c(=O)c1Cl` as the compound, how does the Potency read?
**A.** inactive

**Q.** `CCN(CC)CCO` was tested. Which Potency did it give?
**A.** inactive

**Q.** How did the Potency turn out when `CC(C)OC(=O)Nc1cccc(Cl)c1` was run?
**A.** inactive

**Q.** With `Nc1ccc(Br)cc1` as the compound, how does the Potency read?
**A.** inactive

**Q.** How did the Potency turn out when `OC(O)C(Cl)(Cl)Cl` was run?
**A.** inactive

**Q.** `[N-]=[N+]=[N-]` was tested. Which Potency did it give?
**A.** inactive

**Q.** `CCC[N+](=O)[O-]` was tested. Which Potency did it give?
**A.** inactive

**Q.** With `O=Cc1cccc(Oc2ccccc2)c1` as the compound, how does the Potency read?
**A.** inactive

**Q.** `BrCCBr` was tested. Which Potency did it give?
**A.** inactive

**Q.** With `CCCCCCCCCCCC#N` as the compound, how does the Potency read?
**A.** inactive

**Q.** Which Potency does the source give for `CCCCN(CC)C(=O)SCCC` here?
**A.** inactive

**Q.** Which Potency does the source give for `CC1C=[C-]C=C1.[C-]#[O+].[C-]#[O+].[C-]#[O+].[Mn]` here?
**A.** inactive

**Q.** Which Potency does the source give for `CC(C)(C)OOC(C)(C)C` here?
**A.** inactive

**Q.** Which Potency does the source give for `CN(C)CCO` here?
**A.** inactive

**Q.** For `O=NN1CCCC1`, which Potency is on record?
**A.** inactive

**Q.** With `[O-][Cl+2]([O-])O` as the compound, how does the Potency read?
**A.** inactive

**Q.** How did the Potency turn out when `CCC12COCN1COC2` was run?
**A.** inactive

**Q.** How did the Potency turn out when `Clc1cccc(Cl)c1Cl` was run?
**A.** inactive

**Q.** `CCNc1nc(NC(C)(C)C)nc(SC)n1` was tested. Which Potency did it give?
**A.** inactive

**Q.** How did the Potency turn out when `C#CCN(C)[C@H](C)Cc1ccccc1` was run?
**A.** inactive

**Q.** `O=[N+]([O-])c1ccc(Oc2ccc(Cl)cc2Cl)cc1` was tested. Which Potency did it give?
**A.** inactive

**Q.** `CC(C)OC(=O)Nc1ccccc1` was tested. Which Potency did it give?
**A.** inactive

**Q.** With `ClCCBr` as the compound, how does the Potency read?
**A.** inactive

**Q.** Which Potency does the source give for `Cc1ccc([N+](=O)[O-])cc1C` here?
**A.** inactive

**Q.** With `CCNc1nc(NC(C)C)nc(SC)n1` as the compound, how does the Potency read?
**A.** inactive
